# Screens deposited in PubChem BioAssay by National Center for Advancing Translational Sciences (NCATS).
# This is a sample that favours compounds with a hit; in the whole collection about 19% have one here.
# IL1B secr inh = blocks inflammasome-driven IL-1 beta release. THP-1 LPS/ATP IL-1B secretion, AlphaLISA, 16 h; hits give low values. activity change, % at 57.5 µM. hit rate 4.7% among 360,000; in the data active means activity change below about -50%; inconclusive means mostly about -30% to -49%
#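 Secreted IL-1B measured by AlphaLISA bead assay after 16 h compound exposure of THP-1 cells; compounds (final up to 57.5 uM) added 1 h before LPS (250 ng/mL) and ATP (1.25 mM) stimulation; lower signal means less secretion.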
# ELG1 DNA repair = ELG1-dependent DNA repair inhibition. HEK293T ELG1-luciferase reporter, luminescence, 16 h; DNA damage induced by 5-fluorouridine. Potency, µM (series often up to 46.1 µM), hits mostly inhibitors. hit rate 2.3% among 330,000. AID 504467; further: nearly all actives have a fitted effect of over 55% in size
#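 Luminescence from the luciferase reporter, measured 30 min after ONE-Glo reagent at room temperature, was the read-out. Beforehand, 2,000 cells per well were exposed for 16 hr at 37 °C to 5-fluorouridine together with compound or vehicle.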
# TDP1 inh = blocks human tyrosyl-DNA phosphodiesterase 1; Q9NUW8; recombinant TDP1, AlphaScreen DNA substrate cleavage; Potency, µM (doses to about 130 µM), most hits filed as inhibitors; hit rate 0.28% among 350,000; AID 485290; further: nearly all actives have a fitted effect of over 40% in size
# Target sequence (Q9NUW8 whole entry, looked up): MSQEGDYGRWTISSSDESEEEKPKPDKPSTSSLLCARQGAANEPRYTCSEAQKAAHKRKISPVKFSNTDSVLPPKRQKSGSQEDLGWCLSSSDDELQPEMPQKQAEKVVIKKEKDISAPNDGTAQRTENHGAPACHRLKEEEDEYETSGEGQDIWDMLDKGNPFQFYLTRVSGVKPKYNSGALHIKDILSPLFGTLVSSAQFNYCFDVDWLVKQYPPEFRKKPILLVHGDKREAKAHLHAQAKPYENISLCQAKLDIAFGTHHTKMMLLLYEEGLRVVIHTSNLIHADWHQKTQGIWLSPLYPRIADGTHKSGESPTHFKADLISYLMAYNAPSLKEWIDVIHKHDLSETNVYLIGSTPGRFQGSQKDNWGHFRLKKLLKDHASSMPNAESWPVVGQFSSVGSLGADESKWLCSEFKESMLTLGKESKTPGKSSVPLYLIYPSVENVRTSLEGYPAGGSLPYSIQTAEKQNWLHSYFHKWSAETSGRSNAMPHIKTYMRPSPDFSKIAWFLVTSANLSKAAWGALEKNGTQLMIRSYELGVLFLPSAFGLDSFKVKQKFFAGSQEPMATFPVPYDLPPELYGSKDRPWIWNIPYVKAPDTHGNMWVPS
#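 Recombinant E. coli-expressed Tdp1 (1 nM) preincubated with compound 15 min at RT, then 5'-biotin/3'-phosphotyrosine-FITC DNA substrate (15 nM) added for 5 min. AlphaScreen beads (10 ug/ml) added, 10 min RT; tyrosine-FITC cleavage read as signal loss.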
# Giardia killer = Giardia lamblia killing. hit rate 0.15% among 340,000. activity change, % at 7.66 µM, hits read low. Giardia lamblia trophozoite viability; in the data active means activity change below about -80%; inconclusive means between about -30% and that limit;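 further: parasites exposed to compound for two days anaerobically before the ATP read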
#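 Luminescent ATP signal served as the viability read-out, measured 15-30 min after adding ATP detection reagent to trophozoites that had been incubated with compounds for 48 hrs at 37 deg C anaerobically at 100 cells/well.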
# DT40 TDP1 no CPT = qHTS for Inhibitors of human tyrosyl-DNA phosphodiesterase 1 (TDP1): qHTS in cells in absence of CPT | DT40 Tdp1-/- hTDP1 cells, no CPT, ATP luminescence, 48 h | Potency, µM (highest dose often 46.2 µM), most hits filed as inhibitors | hit rate 15% among 420,000; further: nearly all actives have a fitted effect of over 55% in size
#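 DT40 Tdp1-/-;hTDP1 cells, no CPT (DMSO vehicle only), 400 cells/well; compounds pin-transferred; ≥48 hr, 37 °C; CellTiter-Glo 30 min RT dark, luminescence read.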
# TDP1 cell CPT = DT40-hTDP1 cell growth loss with CPT; chicken DT40 Tdp1-/-;hTDP1 cells + 20 nM CPT, ATP luminescence, 48 h; Potency, µM (highest dose often 46.2 µM), usual class: inhibitors; hit rate 12% among 420,000; AID 686979; further: nearly all actives have a fitted effect of over 55% in size
#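 Chicken DT40 Tdp1-/- cells stably complemented with human TDP1 were seeded at 400 cells/well in medium containing 20 nM camptothecin, exposed to pin-transferred compounds, and grown at 37 °C for at least 48 hr. Viability was read as ATP luminescence.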
# Numbers stand for hits; – = inactive; ? = inconclusive; · = no result given; ! = not active in a repeat; [ ] = another dose, or the depositor's remark. Unless noted, the call rests on the fitted dose curve; in most records, active means well fitted curve in the direction sought with a large enough effect; inconclusive means small, poorly fitted or top-dose-only effect, or another doubt; inactive means no such curve, though single readings can be large; an effect the other way counts as inactive or inconclusive.
SMILES,IL1B secr inh,ELG1 DNA repair,TDP1 inh,Giardia killer,DT40 TDP1 no CPT,TDP1 cell CPT
Cc1nc(NC(=O)/C=C/c2ccc(C(C)(C)C)cc2)sc1C(=O)N(C)C,–,?,–,–,?,?
COc1cccc(-c2nc(-c3ccccc3)nc(N3CCN(C)CC3)c2C#N)c1,-61.3,?,–,–,?,?
CCOC(=O)N1CCN(C(=O)CCS(=O)(=O)c2ccc3c(c2)CCN3C(=O)CC)CC1,–,–,–,–,–,–
COc1cccc(-c2ccc(O)c(CNC(c3ccccc3)c3ccc(Cl)cc3)c2)n1 (stereo not given),·,·,·,·,–,–
Cc1nn(C(C)C(=O)N2CCCCC2)c(=O)c2c1sc1ccccc12 (stereo not given),–,–,–,–,21µM,?
COc1ccccc1-c1nc2n(n1)C(c1ccccc1Cl)C(C(=O)Nc1cccnc1)=C(C)N2 (stereo not given),·,·,·,·,21µM,?
COc1ccc(C(=O)c2ccc(Cl)cc2)c2ccccc12,–,–,–,–,?,?
CCN1CCN(C(=O)CS(=O)(=O)Cc2nc(-c3cccc(OC)c3)oc2C)CC1,–,–,–,–,–,–
Cc1cc(C(=O)NC2CCCc3c2cnn3-c2ccc(C)c(C)c2)nc(C)n1 (stereo not given),–,–,–,–,16µM,?
COc1ccc(NC(=O)C(c2ccc(OC)cc2)N(C)C(=O)Cc2cccs2)cc1 (stereo not given),?,–,–,–,–,23µM!
COc1ccc(-c2cc(CNc3nc(NCc4ccccc4OC)nc4ccsc34)on2)cc1,–,·,·,·,26µM,16µM
NCCCC[C@H](NC(=O)[C@@H]1CCCN1C(=O)[C@@H]1CSSC[C@H](NC(=O)CNC(=O)CNC(=O)CN)C(=O)N[C@@H](Cc2ccc(O)cc2)C(=O)N[C@@H](Cc2ccccc2)C(=O)N[C@@H](CCC(N)=O)C(=O)N[C@@H](CC(N)=O)C(=O)N1)C(=O)NCC(N)=O,·,·,·,·,–,–
Cc1cccc(N2CCN(c3ccc4cc(S(=O)(=O)N5CCCCC5)ccc4n3)CC2)c1C,–,?,–,–,12µM,12µM
COc1ccc(NS(=O)(=O)c2ccc(N3CCCC3=O)cc2)cn1,–,?,–,–,6.5µM,4.6µM
CC(=O)Nc1cccc(-c2nnc(SCC(=O)c3ccc([N+](=O)[O-])cc3)o2)c1,·,·,–,·,·,·
c1ccc(CNCCCNCCCCNCCCNCc2ccccc2)cc1,-110,·,·,–,21µM,?
O=C(NCc1ccccc1Br)c1ccc2c(c1)nc1n2CCOC1,·,·,–,·,–,–
O=C(c1ccc(CS(=O)c2cccc(Cl)c2)o1)N1CCN(c2ccccn2)CC1 (stereo not given),–,?,–,–,9.2µM,?
N#C/C(=C\c1ccc([N+](=O)[O-])o1)c1nc2ccccc2[nH]1,-101,?,–,–,0.82µM,0.58µM
O=C1c2ccccc2C(c2nnnn2-c2ccc3c(c2)OCCO3)N1CCc1ccccc1F (stereo not given),–,·,·,·,?,14.6µM
O=C(N/N=C/c1c(O)ccc2ccccc12)c1cccc(C(F)(F)F)c1,–,?,–,–,1.03µM,0.651µM
N[C@H](Cc1cnc[nH]1)C(=O)O,·,·,–,·,–,–
COC(=O)CC1C(=O)NCCN1C(=O)Nc1ccccc1 (stereo not given),–,–,–,–,–,–
Cc1cc(Br)cc(C)c1OCCCCN(C)C,–,–,–,–,?,29.1µM
Cc1cc(C)cc(NS(=O)(=O)c2ccc3[nH]cc(C(=O)NCCc4ccccc4)c(=O)c3c2)c1,·,·,–,·,16µM,?
Cc1cccc(C(C)C)c1NC(=O)CN(C)Cc1cccc(F)c1,–,–,–,–,23µM,?
Cn1c(=O)c(S(=O)C2CCCCC2)c(O)c2ccccc21 (stereo not given),–,·,·,–,–,–
CN(Cc1c(C(=O)N/N=C/c2ccccc2O)nnn1-c1nonc1N)C1CCCCC1,–,·,·,·,6.5µM,?
CC(=O)N1CCC2(CC1)CN(c1ccccn1)C2,·,·,·,·,?,–
O=C(/C=C/c1ccccc1Cl)Nc1cccc(O)c1,–,?,–,–,?,?
